In the supplement of paper PMC10681739:

Key:
ETS1 = biological target: T1, ETS1 (UniProt P14921); experiment: ETS1 binding intensity (PBM fluorescence), ETS1 alone (arbitrary fluorescence units); higher = stronger binding; conditions: ETS1 concentration 1 nM; RUNX1 concentration 0 nM
T1 sequence: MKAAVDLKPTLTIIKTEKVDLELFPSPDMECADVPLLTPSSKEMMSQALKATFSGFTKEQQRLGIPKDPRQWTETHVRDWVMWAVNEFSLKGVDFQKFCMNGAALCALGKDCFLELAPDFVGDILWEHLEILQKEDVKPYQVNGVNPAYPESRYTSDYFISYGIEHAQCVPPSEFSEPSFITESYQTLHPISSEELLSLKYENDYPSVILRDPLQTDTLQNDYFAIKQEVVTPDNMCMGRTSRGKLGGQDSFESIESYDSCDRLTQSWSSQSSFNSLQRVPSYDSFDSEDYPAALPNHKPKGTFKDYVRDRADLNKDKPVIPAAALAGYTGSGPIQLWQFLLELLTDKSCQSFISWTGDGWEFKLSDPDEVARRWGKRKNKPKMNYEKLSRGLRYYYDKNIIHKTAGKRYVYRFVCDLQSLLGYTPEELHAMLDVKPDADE

RUNX1 [1] = biological target: RUNX1 (UniProt Q01196); experiment: RUNX1 binding intensity (PBM fluorescence), RUNX1 alone (arbitrary fluorescence units); higher = stronger binding; conditions: RUNX1 concentration 2 nM; ETS1 concentration 0 nM
Protocol: (§1)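 Cooperative gcPBM on 36-bp genomic probes with neighbouring ETS1 and RUNX1 sites. Recombinant human RUNX1 (2 nM) was incubated alone or with ETS1 (25 nM) and detected with anti-RUNX1 antibody plus Alexa488 secondary. Values are medians over 4 replicate spots; the RUNX1+ETS1 data were normalised to the RUNX1-only data. The probes sit in constant array flanks that are not printed.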

RUNX1 [2] = biological target: RUNX1 (UniProt Q01196); experiment: RUNX1 binding intensity (PBM fluorescence) in presence of ETS1, normalised to RUNX1-only experiment (arbitrary fluorescence units); higher = stronger binding; conditions: RUNX1 concentration 2 nM; ETS1 concentration 25 nM
Protocol: as §1
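For RUNX1 binding intensity (PBM fluorescence) in presence of ETS1, normalised to RUNX1-only experiment in this document: Full-length recombinant human ETS1 or RUNX1 bound to double-stranded 36-bp genomic probes on microarrays, detected by protein-specific primary antibody and Alexa488 secondary, spot fluorescence as median of four replicate spots.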
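For RUNX1 binding intensity (PBM fluorescence), RUNX1 alone in this document: Full-length recombinant human RUNX1 bound to double-stranded 36-bp genomic probes on a high-density microarray, scored as Alexa488 fluorescence per spot via anti-RUNX1 antibody, median of four replicate spots.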

Sequence of RUNX1 (Q01196 whole entry): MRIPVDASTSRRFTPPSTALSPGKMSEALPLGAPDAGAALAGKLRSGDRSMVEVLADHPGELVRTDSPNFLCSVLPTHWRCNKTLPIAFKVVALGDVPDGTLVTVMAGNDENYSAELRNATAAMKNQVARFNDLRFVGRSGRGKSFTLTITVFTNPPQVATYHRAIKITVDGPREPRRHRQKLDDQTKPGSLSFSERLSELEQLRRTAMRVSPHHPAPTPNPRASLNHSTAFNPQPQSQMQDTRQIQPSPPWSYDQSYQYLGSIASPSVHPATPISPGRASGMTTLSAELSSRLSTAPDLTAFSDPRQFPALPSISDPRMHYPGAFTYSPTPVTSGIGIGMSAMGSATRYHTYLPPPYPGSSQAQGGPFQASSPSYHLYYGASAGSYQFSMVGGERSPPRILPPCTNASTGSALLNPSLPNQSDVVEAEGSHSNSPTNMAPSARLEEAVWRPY

| Sequence | ETS1 binding intensity (ETS1) | RUNX1 binding intensity (RUNX1 [1]) | RUNX1 binding intensity (RUNX1 [2]) |
| --- | --- | --- | --- |
| TTCACAACACAGGATGTGCGGTATTATACGGCAAAG | 5120 | 898 | 2390 |
| AACCATTACAGGATGTGAGATTCAAACCACTAACAG | 2270 | 849 | 1180 |
| CGTCTAATTGCAGGAAGTGGTTTGAAATGTTAATCT | 4180 | 1980 | 3650 |
| TGAAGCAGGCGGAAGTGCTGTGGTTTCTGGCGACTG | 4090 | 939 | 2830 |
| CTTAGCACTTCAGCCGGAAACCACAGCATACATTTC | 3980 | 1460 | 2310 |
| GCCAACAGGAAGCTGGAAGCCAACCGCACTGTGTGC | 1190 | 899 | 1670 |
| GAAGGAAGTGGAGACAGTAAGGGGAAACCACAAACC | 1060 | 922 | 1190 |
| GCTCCCGGATGTTCTGGGGATCTGCGGCCGCCTGGC | 1300 | 751 | 1320 |
| GCCACTATTTCCTGCCTTCTGCGGCTGAGAGTCCCA | 981 | 1220 | 3520 |
| AGGCCCCGCCCCTTCCGCCCACAGAGCCCGCCACTT | 779 | 1100 | 1730 |
| GCCGGCGGCCGGAAGTCTATCCCGCAGAAGCGCAGC | 9360 | 736 | 1900 |
| GCCACACTTCCGGCGGGGCTGCGACCGCAGAGGGGC | 1170 | 1140 | 3600 |
| GTTGAGTTCCGGGGGAGGTTGAGTTCCTGCGGTCAA | 397 | 1220 | 2450 |
| CGTTCTCTCATTTCCTGTGTGCACCCACATGAACCA | 3340 | 1740 | 2920 |
| TCACATTTTGCCGGATGTGGGTTGAGGGCATGCTGC | 6680 | 773 | 8730 |
| ACAATAACAGGAAGTGGTGGGGACTGCGGTGACCTG | 4750 | 865 | 3340 |
| CACCTCCTCTCCGGATGCGGTTTGTTCTGCTTGTAG | 2580 | 2210 | 6810 |
| GACAATGAGCGCACAGGATGTGGTTTGGCGGCAGGG | 6680 | 854 | 3690 |
| ATCACAAGCAGAGGATGTGGTTAGTGTTTCGTTCCA | 804 | 995 | 2160 |
| ACGTGATGGCAGTCTTCCTGCCCACAAGTTCTGGTC | 422 | 1250 | 1440 |
| TATTGTGTACTTCCCCTTCATGTTGTGGTTGGCTTT | 449 | 1120 | 1560 |
| AGTGCAGAGTGGACAGGATGTGGTGGAGGTGAGAGA | 5690 | 723 | 1500 |
| GGGTCGCGGCCTTCCGGCGAACGCGGTTACCGTGGA | 555 | 853 | 1380 |
